# Assay results from PubChem BioAssay (NCATS).
# Results filed as inconclusive are left out. A number with no mark means an inactive call. Activity calls are given as the source filed them. Calls follow the shape of the dose curve; as a rule, active = well fitted cell-killing curve with a large enough effect; inconclusive = small, poorly fitted or top-dose-only effect, or effect the other way; inactive = no such curve, though single readings can be large or run the other way.
# How the values were obtained:
# [1] = Quantitative High-Throughput drug screen in 47 multiple myeloma cell lines against the NCATS MIPE library collection: LP1_DSMZ cell viability assay (AID 1918982); also: nearly all actives have a fitted effect of over 35% in size
# In short: (§1)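 Plated at 500 cells per well, myeloma lines received MIPE 4.0 compounds by pin tool. Following 48 h culture at 37 °C, CellTiter-Glo luminescence gave viability relative to DMSO and media-only controls.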
# [2] = Quantitative High-Throughput drug screen in 47 multiple myeloma cell lines against the NCATS MIPE library collection: KMS28PE_JCRB cell viability assay (AID 1918983); also: nearly all actives have a fitted effect of over 35% in size
# In short: as §1
# [3] = Quantitative High-Throughput drug screen in 47 multiple myeloma cell lines against the NCATS MIPE library collection: L363_DSMZ cell viability assay (AID 1918984); also: nearly all actives have a fitted effect of over 40% in size
# In short: as §1
# [4] = Quantitative High-Throughput drug screen in 47 multiple myeloma cell lines against the NCATS MIPE library collection: KMS34_JCRB cell viability assay (AID 1918985); also: nearly all actives have a fitted effect of over 40% in size
# In short: as §1
# [5] = Quantitative High-Throughput drug screen in 47 multiple myeloma cell lines against the NCATS MIPE library collection: OCIMY7_PLB cell viability assay (AID 1918987); also: nearly all actives have a fitted effect of over 65% in size
# In short: as §1
# [6] = Quantitative High-Throughput drug screen in 47 multiple myeloma cell lines against the NCATS MIPE library collection: OPM1_PLB cell viability assay (AID 1918989); also: nearly all actives have a fitted effect of over 40% in size
# In short: as §1
# [7] = Quantitative High-Throughput drug screen in 47 multiple myeloma cell lines against the NCATS MIPE library collection: SKMM1_PLB cell viability assay (AID 1919863); conditions: SKMM1 myeloma viability, CellTiter-Glo ATP, 48 h; viability: stronger effect = lower value; also: nearly all actives have a fitted effect of over 35% in size; as to viability: series mostly up to about 46 µM
# In short: as §1
# [8] = Quantitative High-Throughput drug screen in 47 multiple myeloma cell lines against the NCATS MIPE library collection: U266_ATCC cell viability assay (AID 1919864); also: nearly all actives have a fitted effect of over 35% in size
# In short: as §1
# [9] = Quantitative High-Throughput drug screen in 47 multiple myeloma cell lines against the NCATS MIPE library collection: XG6_PLB cell viability assay (AID 1919865); also: nearly all actives have a fitted effect of over 40% in size
# In short: as §1
# [10] = Quantitative High-Throughput drug screen in 47 multiple myeloma cell lines against the NCATS MIPE library collection: OCIMY5_PLB cell viability assay (AID 1918988); also: nearly all actives have a fitted effect of over 65% in size
# In short: as §1
# Potency is read from the fitted curve at half-maximal effect.
Compound,Potency [1],Potency [2],Potency [3],Potency [4],Potency [5],Potency [6],Potency [7],Potency [8],Potency [9],Potency [10],viability [7]
COCCOc1ccc2c(c1)ncn2-c1ccc2cccc(N3CCC(N)CC3)c2n1,2.09 µM (active),13.2 µM (active),187 nM (active),0.372 µM (active),469 nM (active),0.0935 µM (active),23.5 µM (active),8.33 µM (active),0.372 µM (active),,
OCCCNc1cc(-c2ccnc(Nc3cccc(Cl)c3)n2)ccn1,0.105 µM (active),0.148 µM (active),,0.132 µM (active),46.9 nM (active),0.0469 µM (active),0.148 µM (active),0.148 µM (active),0.0332 µM (active),0.105 µM (active),
Cc1ccc(C(=O)Nc2cccc(C(F)(F)F)c2)cc1-c1ccc2nc(NCCN3CCOCC3)ncc2c1,18.7 µM (active),14.8 µM (active),,9.35 µM (active),935 nM (active),7.43 µM (active),16.6 µM (active),14.8 µM (active),3.32 µM (active),14.8 µM (active),
O=C(NCCS(=O)(=O)c1ccc(C(F)(F)F)cn1)c1ccc(Cl)cc1,inactive,inactive,inactive,inactive,,inactive,,inactive,,,
COc1cc(=C2C=c3ccccc3=N2)[nH]c1=Cc1[nH]c(C)cc1C,0.743 µM (active),1.66 µM (active),,1.48 µM (active),1480 nM (active),5.9 µM (active),4.18 µM (active),5.26 µM (active),5.9 µM (active),0.833 µM (active),
O=C(CCCCCCC(=O)Nc1ccc([C@H]2O[C@@H](CSc3nc(-c4ccccc4)c(-c4ccccc4)o3)C[C@@H](c3ccc(CO)cc3)O2)cc1)NO,11.8 µM (active),16.6 µM (active),,6.62 µM (active),8330 nM (active),8.33 µM (active),23.5 µM (active),13.2 µM (active),14.8 µM (active),11.8 µM (active),
C1Cc2[nH]nc(-c3nn[nH]n3)c2C1,inactive,inactive,inactive,,,,,,inactive,,115%
COc1cccc2nc(-c3cccs3)nc(NN3C(=O)C=C(C)C3=O)c12,0.187 µM (active),2.64 µM (active),,0.0296 µM (active),26.4 nM (active),0.0833 µM (active),1.05 µM (active),0.118 µM (active),0.0833 µM (active),0.0418 µM (active),
COC(=O)[C@]12CCC(C)(C)C[C@@H]1[C@@H]1C(=O)C=C3[C@@]4(C)C=C(C#N)C(=O)C(C)(C)[C@@H]4CC[C@@]3(C)[C@]1(C)CC2,0.743 µM (active),0.526 µM (active),526 nM (active),0.662 µM (active),,0.209 µM (active),0.469 µM (active),0.264 µM (active),0.372 µM (active),,
Cc1cc(Nc2cc(NC(=O)c3c(Cl)cccc3Cl)ccn2)nc(N)n1,0.418 µM (active),26.4 µM (active),1660 nM (active),1.18 µM (active),590 nM (active),,,6.62 µM (active),4.69 µM (active),,
Cc1nc2ccc(CN(C)c3ccc(C(=O)N[C@@H](CCC(=O)O)C(=O)O)s3)cc2c(=O)[nH]1,inactive,inactive,1480 nM (active),,inactive,0.469 µM (active),,11.8 µM (active),inactive,,
Cc1c(Cn2c(C)nc3c(C(=O)O)cc(N4CCOCC4)cc32)cccc1C(F)(F)F,inactive,inactive,,,264 nM (active),18.7 µM (active),,inactive,,8.33 µM (active),
O=c1c2ccccc2nc2n1CCc1c-2[nH]c2ccccc12,inactive,inactive,,inactive,18700 nM (active),,23.5 µM (active),inactive,inactive,,
CC(=O)OCCN1C(=O)c2c(C)nc3ccc(S(=O)(=O)N4CCOCC4)cc3c2C1=O,inactive,inactive,,inactive,,inactive,,,inactive,,
CC(C)[C@H](C(=O)Nc1ccc(C(=O)NO)cc1)c1ccccc1,0.743 µM (active),0.833 µM (active),,0.264 µM (active),418 nM (active),0.469 µM (active),,,2.35 µM (active),,
COC(=O)Nc1nc2ccc(C(=O)c3ccc(F)cc3)cc2[nH]1,0.935 µM (active),1.66 µM (active),,0.935 µM (active),296 nM (active),0.59 µM (active),,,0.469 µM (active),0.469 µM (active),
C[C@H]1C[C@@H]2[C@@H]([C@@H](O)C[C@@]3(C)[C@H]2CC[C@]3(O)C(=O)CO)[C@@]2(C)C=CC(=O)C=C12,0.0833 µM (active),inactive,,inactive,,inactive,,inactive,inactive,,

Compound,Potency [1],Potency [2],Potency [3],Potency [4],Potency [5],Potency [6],Potency [7],Potency [8],Potency [9],Potency [10],viability [7]
CCn1nnc2c(N3CCOCC3)nc(-c3ccc(NC(=O)Nc4ccc(C(=O)N5CCN(C)CC5)cc4)cc3)nc21,0.0469 µM (active),0.0059 µM (active),,0.148 µM (active),3720 nM (active),0.0059 µM (active),0.059 µM (active),,,,
COc1ccc(CC2SC(=O)NC2=O)cc1C(=O)NCc1ccc(C(F)(F)F)cc1 (stereo not drawn),inactive,inactive,,inactive,,6.62 µM (active),,,,,
C=CC(=O)Nc1cccc(Oc2nc(Nc3ccc(N4CCN(C)CC4)cc3)ncc2Cl)c1,16.6 µM (active),18.7 µM (active),,9.35 µM (active),209 nM (active),1.05 µM (active),,,1.18 µM (active),,
Cn1c2ccccc2c2c3c(c4c5ccccc5n(CCC#N)c4c21)CNC3=O,14.8 µM (active),14.8 µM (active),,3.72 µM (active),590 nM (active),0.296 µM (active),,,0.526 µM (active),5.9 µM (active),
Cc1cc(Nc2ncnc3ccc(-c4ccc(CNCCS(C)(=O)=O)o4)cc23)ccc1Oc1ccn2ncnc2c1,7.43 µM (active),23.5 µM (active),,,9350 nM (active),5.9 µM (active),,18.7 µM (active),1.66 µM (active),16.6 µM (active),
O=c1[nH]nc(Sc2ncc([N+](=O)[O-])s2)n1-c1ccc2c(c1)OCCO2,6.62 µM (active),3.32 µM (active),,2.09 µM (active),935 nM (active),2.09 µM (active),4.18 µM (active),,2.09 µM (active),2.96 µM (active),
O=C(C=Cc1c(C(=O)O)[nH]c2cc(Cl)cc(Cl)c12)Nc1ccccc1,inactive,inactive,,,inactive,inactive,,,inactive,inactive,114%
Nc1ccc(C(=O)c2cc3c(ccc4ccccc43)[nH]2)cc1,5.26 µM (active),9.35 µM (active),,4.18 µM (active),743 nM (active),7.43 µM (active),2.96 µM (active),,0.662 µM (active),2.64 µM (active),
Cc1cc(Nc2cc(N3CCN(C)CC3)nc(C=Cc3ccccc3)n2)n[nH]1,34 µM (active),13.6 µM (active),,5.4 µM (active),605 nM (active),3.82 µM (active),42.9 µM (active),,9.59 µM (active),4.81 µM (active),
COc1cc2ncn(-c3cc(OCc4ccccc4C(F)(F)F)c(C(N)=O)s3)c2cc1OC,0.935 µM (active),16.6 µM (active),,,332 nM (active),0.743 µM (active),,18.7 µM (active),1.66 µM (active),1.32 µM (active),
CCS(=O)(=O)c1cccc(-c2cc(C(=O)NC3CCN(C)CC3)c(C)c3[nH]c4ncc(C)cc4c23)c1,7.43 µM (active),1.87 µM (active),,0.935 µM (active),4180 nM (active),0.59 µM (active),8.33 µM (active),,0.833 µM (active),1.48 µM (active),
N#Cc1c(O)c2c(-c3ccc(-c4ccccc4O)cc3)csc2[nH]c1=O,inactive,13.2 µM (active),,inactive,,,,inactive,inactive,inactive,
N#CCNC(=O)c1ccc(-c2ccnc(Nc3ccc(N4CCOCC4)cc3)n2)cc1,20.9 µM (active),18.7 µM (active),,4.69 µM (active),5260 nM (active),11.8 µM (active),,18.7 µM (active),2.64 µM (active),13.2 µM (active),
COc1ccc2c(OCc3nnc4ccc(-c5ccccc5)nn34)ccnc2c1,inactive,inactive,,inactive,,,,inactive,0.469 µM (active),,
CN(c1ncccc1CNc1nc(Nc2ccc3c(c2)CC(=O)N3)ncc1C(F)(F)F)S(C)(=O)=O,8.33 µM (active),9.35 µM (active),,8.33 µM (active),,4.69 µM (active),14.8 µM (active),9.35 µM (active),3.72 µM (active),5.26 µM (active),
CN[C@H]1CCc2cc(OC)c(OC)c(OC)c2-c2ccc(OC)c(=O)cc21,0.0015 µM (active),0.0019 µM (active),,,1 nM (active),,0.0037 µM (active),0.0066 µM (active),,0.0013 µM (active),
